Measured values as given in PubChem BioAssay (NCATS).
Records with an inconclusive call do not appear. Values without a mark were called inactive. Activity calls are given as the source filed them. Calls come from the whole dose curve; as a rule, active = well fitted inhibition curve with a large enough effect; inconclusive = small, poorly fitted or top-dose-only effect; inactive = flat fitted curve, though single readings scatter.

What follows are compounds tested on KB-3-1 (assay: Cytotoxic Profiling of Annotated Libraries Using Quantitative High-Throughput Screening (AID 1296008; note: nearly all actives have a fitted effect of over 60% in size)). Details: Five cell lines viability, CellTiter-Glo ATP luminescence, 48-72 h; max response: hits give low values.
Summary of the method: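 Compounds were pin-transferred onto cells and incubated 48 or 72 hr at 37 degree Celsius, 95% humidity. CellTiter-Glo was added, plates sat 10 min at room temperature, then ATP-coupled luminescence was imaged as the viability read-out.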
% is set by controls: 0 for no effect and ±100 for the full control effect; potency is the fitted concentration of half-maximal effect.

| SMILES | max response | Potency | outcome |
| --- | --- | --- | --- |
| CCOC(=O)c1sc(NC(=O)[C@H](C(C)C)n2c(=O)[nH]c3ccccc3c2=O)nc1C | 8.45% | – | – |
| COc1cc(O)c2c(c1)C1=C[C@H](O)[C@@H](O)C[C@]1(C)OC2=O | 9.7% | – | – |
| CC[C@]12C=CCN3CC[C@@]4(c5cc([C@@]6(C(=O)OC)C[C@H]7C[C@@H](C(C)(F)F)CN(Cc8c6[nH]c6ccccc86)C7)c(OC)cc5N(C)[C@H]4[C@@](O)(C(=O)OC)[C@@H]1OC(C)=O)[C@@H]32 | – | 137 nM (active) | – |
| COC1/C=C/C(C)(O)C(SCC(N)C(=O)O)CC(=O)OC(C)C(C)CC/C=C/1C (stereo not given) | 0.268% | – | – |
| C=CC(=O)N1CCN(C(=O)CNc2cc(I)c(Cl)cc2O)CC1 | – | 20600 nM (active) | – |
| CN(C)c1ccc2c(c1)OC(N)=C(C#N)C2c1cccc(C(F)(F)F)c1 (stereo not given) | – | 291 nM (active) | – |
| COc1ccc2[nH]c3c(-c4cccc5ccccc45)nccc3c2c1 | – | 820 nM (active) | – |
| O=C(N/N=C/c1ccc(O)c(O)c1)c1cc2ccccc2cc1O | 7.95% | – | – |
| COc1cc2nc(N3CCC(N4CCCCC4)CC3)nc(NC3CCCCCC3)c2cc1OC | – | 5800 nM (active) | – |
| CCNC(=O)Nc1ncc(-c2cc(-c3c(C)cc(OC)cc3C)nc(-c3cnccn3)n2)s1 | 1.64% | – | – |
| Cc1ccc(N)cc1O | -6.12% | – | – |
| O=C(CO)[C@@H](O)[C@H](O[C@@H]1O[C@H](CO)[C@H](O)[C@H](O)[C@H]1O)[C@H](O)CO | 5.5% | – | – |
| Cn1cc(-c2ccc3nnc(Sc4ccc5nn(C)cc5c4)n3n2)cn1 | – | – | inactive |
| CC(C)[C@@](C)(O)[C@@H]1CN(c2nc(-c3[nH]nc4ncccc34)c(F)cc2Cl)CCN1 | – | 20600 nM (active) | – |
| C[C@@H]1CCC2C(C)(C)[C@H](O)CC[C@]2(C)[C@@]12Cc1c(O)cc3c(c1O2)CN([C@@H](CCC(=O)O)C(=O)O)C3=O (stereo not given in full) | 6.48% | – | – |
| Nc1nc2c(ncn2[C@@H]2O[C@@H]3COP(=O)(O)O[C@H]3[C@H]2O)c(=O)[nH]1 | – | – | inactive |
| CC1CCCCN1S(=O)(=O)c1ccc(N2CCCC2=O)cc1 (stereo not given) | -2.83% | – | – |
| Cc1ccc(-c2c(C(=O)CF)n(CCCO)c3ncnc(N)c23)cc1 | 4.56% | – | – |
| O=C(O)[C@H](Cc1ccc(Nc2nccc3ccncc23)cc1)NC1=C(Br)C(=O)C12CCCCC2 | – | – | inactive |
| COC(=O)CC(C)(O)CC(=O)OCc1ccc(O[C@@H]2O[C@H](CO)[C@@H](O)[C@H](O)[C@H]2O)cc1 (stereo not given in full) | 4.52% | – | – |
| COc1ccc(N(C)c2nc(C)nc3ccccc23)cc1 | – | 5.2 nM (active) | – |
| Cc1cccc(-c2[nH]c(Cc3cccc(C(N)=O)c3)nc2-c2ccc3nccnc3c2)n1 | -5.51% | – | – |
| Nc1ccccc1N | -4.37% | – | – |
| c1ccc(-c2csc(N3CCOCC3)n2)cc1 | 8.26% | – | – |
| CC(=O)O[C@@H]1[C@@H](O)[C@H](O[C@H]2CC[C@]34C[C@]35CC[C@]3(C)[C@@H]([C@@]6(C)CC[C@@H](C(C)(C)O)O6)[C@@H](O)C[C@@]3(C)[C@@H]5C[C@H](O[C@@H]3O[C@H](CO)[C@@H](O)[C@H](O)[C@H]3O)[C@H]4C2(C)C)OC[C@H]1O | – | – | inactive |
